# Data taken from PubChem BioAssay AID588436 (Broad Institute, 2011).
# Out of some 350,000 compounds screened, about 550 (0.16%) were called active. Cut-off read from the data, not from the text of the source: active = activation mostly above about 9.7% (no sharp cut-off); inconclusive = no clear call, values can overlap the other calls; inactive = mostly below about 3.7%. What follows is part of a selection rich in actives, with near analogues and random picks from the rest.
# Assay: inducers of Vibrio cholerae quorum light production without autoinducers, primary screen, BH1578 luxS cqsA deficient, single point (AID 588436)
# Conditions: V. cholerae BH1578 lux reporter, luminescence, 6 h, at 18.7 µM; stronger effect = higher value
row,Compound,activation
1,O=C(CN1CCCCCC1)Nc1ccc(Br)cc1Br,-7.69% (inactive)
2,Cc1cccc(C(=O)OCC(=O)NCC(C)C)c1O,302% (active)
3,CCn1nnc2cc(C(=O)Nc3ccc(C(=O)OC(C)C)cc3)ccc21,inactive
4,O=C(CN1CCCCCC1)Nc1ccc(Br)cc1[N+](=O)[O-],45.8% (active)
5,COc1cccc(CN(C)C(=O)CC23CC4CC(CC(C4)C2)C3)c1OC,inactive
6,O=C(Cc1ccc2c(c1)CCCC2)Nc1ccccc1Cl,159% (active)
7,CCN(CC)S(=O)(=O)c1ccc2c3c(cccc13)C(=O)S2,inactive
8,CC(=O)N1C(=O)C2(Nc3ccccc3N2)c2ccccc21,inactive
9,CC(=O)Nc1ccc(Oc2ccc3c(c2)C(=O)NC3=O)cc1,0.165% (inactive)
10,CCCCn1nnnc1NCc1cc(OC)c(OC)c(OC)c1,inactive
11,CC(C)CN(C(=O)Cn1c(=O)cnc2ccccc21)C1CCS(=O)(=O)C1 (stereo unspecified),-2.94% (inactive)
12,CC(C[N+](C)(C)C)OC(N)=O (stereo unspecified),inactive
13,COC(=O)c1ccc(C2NC(=O)NC(C)=C2C(=O)N(C)C)cc1 (stereo unspecified),-3.1% (inactive)
14,CC(=O)OCC(COC(C)=O)OC(C)=O,-1.4% (inactive)
15,COc1cccc(NS(=O)(=O)c2ccc3[nH]cc(C(=O)NCCCOC(C)C)c(=O)c3c2)c1,inactive
16,COc1ccc(OCc2cn3c(C)cc(C)nc3n2)cc1,126% (active)
17,COc1ccc(N2C(=O)NC(NS(=O)(=O)c3ccc(Cl)cc3)(C(F)(F)F)C2=O)cc1 (stereo unspecified),0.575% (inactive)
18,COc1cccc(NC(=O)COC(=O)/C=C/c2ccco2)c1,inactive
19,CCNC(=S)Nc1ccc(OC(F)(F)F)cc1,20.7% (active)
20,CCOc1ccccc1NC(=O)CCc1nnc2ccc(NCc3ccco3)nn12,-0.0905% (inactive)
21,CN(C)/C=C/c1c(C#N)c(=O)ncn1Cc1ccccc1,inactive
22,OCCN1CCN(CCO)C1=S,-0.805% (inactive)

row,Compound,activation
1,O=C(O)CCSc1nnc(-c2ccccc2)n1-c1ccccc1,4% (inactive)
2,CS(=O)(=O)N1CCC(C(=O)N2CCN(c3ccccc3)CC2)CC1,inactive
3,COC(=O)c1ccc(CNC(=O)Cn2cc(C)c(=O)[nH]c2=O)cc1,-1.31% (inactive)
4,COc1ccc2ccccc2c1CNc1nnnn1C,inactive
5,COc1ccc(N(CC(=O)NC2CCCCC2)C(=O)CNC(=O)c2ccco2)c(OC)c1,16.7% (active)
6,Cc1cc(C(=O)OCC(=O)Nc2ccccc2Cl)c(C)o1,11.9% (inactive)
7,CCC(=O)N1c2ccc(S(=O)(=O)NCc3ccco3)cc2CC1C (stereo unspecified),-0.345% (inactive)
8,OC[C@@H]1CN(Cc2cccs2)C[C@H](n2cnc3c(Nc4ccccc4)ncnc32)O1,-0.66% (inactive)
9,Cc1nc(-c2ccc(Cl)cc2)sc1C(=O)CBr,-3.57% (inactive)
10,COc1ccc2c(c1)c(C(=O)N/N=C/c1cccs1)c(C)n2C,-0.575% (inactive)
11,COc1ccc(Cl)cc1NC(=O)COc1ccc2c(c1)OCO2,-2.78% (inactive)
12,CCCC(=O)n1nc(NCc2ccc(OC)cc2)nc1NCc1ccc(OC)cc1,inactive
13,COc1ccccc1C(=O)NC(CCSC)C(=O)NNC(=O)c1csc(N2CCOCC2)n1 (stereo unspecified),inactive
14,Cc1ccnc(NC(=O)CCC(=O)N(CC(=O)NCc2ccccc2)Cc2ccco2)c1,-0.537% (inactive)
15,Cc1ccc(-c2nc(CS(=O)(=O)CC(=O)NCc3ccc4c(c3)OCO4)c(C)o2)cc1,-0.345% (inactive)
16,CC1(C)C=C2[C@H]3CC[C@@H]4[C@@]5(C)CCC(=O)C(C)(C)[C@@H]5CC[C@@]4(C)[C@]3(C)CC[C@@]2(C(=O)O)CC1,inactive
17,CC(C)Cc1ccc(S(=O)(=O)N2CCN(C(=O)c3ccco3)CC2)cc1,-6.25% (inactive)
18,CCOC(=O)c1nnn(-c2nonc2-n2cccc2)c1CN1CCC(C(=O)OCC)CC1,inactive
19,COc1ccccc1C(=O)NC(=O)COC(=O)C1CC1,0.621% (inactive)
20,C/C(=N\NS(=O)(=O)c1cccc([N+](=O)[O-])c1)c1cc2ccccc2o1,-2.5% (inactive)
21,O=S(=O)(NC1CCCCC1)c1ccc(F)c2ccccc12,-0.148% (inactive)
22,COCCNC(=O)c1ccc2c(c1)ncn2-c1ccc(C)c(Cl)c1,inactive

row,Compound,activation
1,Cc1ncoc1C(=O)NCCC(c1ccccc1)c1ccccc1,inactive
2,CCOc1ccc(OCc2cccc(C(=O)N(CC)CC)c2)cc1,-0.345% (inactive)
3,CC(CN1CCCCC1)c1ccccc1 (stereo unspecified),inactive
4,O=C(Nc1ccc2oc(-c3ccccc3F)nc2c1)c1ccco1,0.203% (inactive)
5,CC(C)c1ccc(NC(=O)CCN2C(=O)c3ccc([N+](=O)[O-])cc3C2=O)cc1,-0.342% (inactive)
6,Cc1cc(-n2cnc(-c3cn(C)nc3C)n2)no1,inactive
7,COC(=O)c1ccc(N(CC(=O)NC2CCCC2)C(=O)CNC(=O)c2ccco2)cc1,-0.813% (inactive)
8,COc1ccc2[nH]c(=O)c(CNc3ccc(C)c(C)c3)cc2c1,16.7% (active)
9,O=C(COc1coc(CN2CCN(c3ccccc3F)CC2)cc1=O)N1CCc2ccccc21,-0.376% (inactive)
10,COc1ccc(N2CCN(C(=O)c3cn(C)c4ccc(S(=O)(=O)N5CCOCC5)cc4c3=O)CC2)cc1,1.02% (inactive)
11,O=C(C1CCCN(S(=O)(=O)c2ccccc2)C1)N1CCN(c2ccc(F)cc2)CC1 (stereo unspecified),inactive
12,Cc1ccc(S(=O)(=O)NNC(=O)/C=C/c2cccc(F)c2)cc1,inactive
13,CCC(=O)Nc1ccc(S(=O)(=O)NCC2CCCO2)cc1 (stereo unspecified),-0.618% (inactive)
14,O=C(Cc1ccc([N+](=O)[O-])cc1)Nc1ccc(C(=O)N2CCOCC2)cc1,inactive
15,Cc1c(C#N)c2ncn(CC#N)c(=O)c2n1-c1ccccc1,25% (active)
16,NNC(=O)c1nnn(-c2nonc2N)c1CN1CCCC1,67.1% (active)
17,Cc1onc(-c2ccccc2)c1C(=O)N1CCN(S(=O)(=O)c2ccccc2C(F)(F)F)CC1,-0.206% (inactive)
18,COc1ccc(C(C#N)N2N=C(C)CC2(C)C)cc1 (stereo unspecified),inactive
19,COc1ccccc1NC(=O)c1cc(N2C(=O)C3C4CCC(C4)C3C2=O)ccc1Cl (stereo unspecified),inactive
20,O=C(Nc1ccc2oc(-c3ccc4ccccc4c3)nc2c1)c1cccs1,25% (active)
21,CN(CC(=O)NC1CCCCC1)S(=O)(=O)c1cccc2cccnc12,-0.233% (inactive)
22,Cc1cc(NC(=O)CN2CCC(O)(c3cccc(F)c3)CC2)no1,-11.8% (inactive)
